Data published in ChEMBL document CHEMBL3988442, “University of Dundee, Small-Polar-MMV Screening Library” (2021).
Screen size: about 48,000 compounds; about 13,000 (27%) showed an effect of 50% or more. The list shows a part of the results.

System: Wolbachia pipientis
Assay: Anti-Wolbachia Cell-Based Screen
Format: functional
Design: scale not given: in the data most compounds retested in dose-response had high values
Details: 5 µM

SMILES | Percent Effect [%]
COc1cc(C(C)=O)ccc1OCC(=O)N(C)Cc1cnn(C)c1 | -3.043
O=C(c1[nH]nc2c1CCCC2)N1CCC(OCCN2CCCCC2)C1 (centres undefined) | 5.05
c1ncc2c(n1)CN(c1ncnc3[nH]ccc13)CC2 | 97.2
COCCN(C)c1ccc(NCc2cccnc2)nc1 | -2.901
COCCN(C)C(C(=O)O)c1cc(Cl)ccc1OC (centres undefined) | -4.575
CC(=O)Nc1cc(C(=O)N2CCOCC2c2ccc(C)o2)ccc1F (centres undefined) | -2.563
Cc1ccc(C)c(CC(=O)NC2CCC(N3C(=O)CCC3=O)CC2)c1 (centres undefined) | 6.752
COc1ccccc1[C@@H]1CN(Cc2nccn2C)C[C@H]1C(=O)O | -20.61
Cc1cc(NCC2CCCO2)cc(=O)n1C (centres undefined) | 135.4
CN(C)Cc1cc(=O)n2c(n1)CN(S(=O)(=O)C1CC1)CCC2.O=C(O)C(F)(F)F | 96.54
Cc1oc(-c2ccccc2)nc1CC(=O)NC1=NCCS1 | -12.38
Cn1ncc2c(=O)[nH]c(CN3CCCC3CC(C)(C)C)nc21 (centres undefined) | 114.1
Cc1cc(C(F)(F)F)cc(=O)n1CCn1cc(Cl)cn1 | -6.58
COc1cccc([C@H]2CN(C(=O)c3cc(C)on3)C[C@@H]2N)c1 | -12.5
COc1ccc(-c2cnc(NC(C)=O)[nH]2)cc1 | -6.695
CN(C)c1ccc(CNC2(c3ccc(F)cc3)CCOCC2)cc1F | -20.17
O=C(C1CCOCC1)N1CC[C@H](O)[C@@H]1Cc1cccnc1 | 108.8
CCc1csc(CNC2CCN(c3ccc(C)cc3)CC2)n1 | -9.18
O=S(=O)(CCO)Cc1ccc(OCC(F)(F)F)cc1 | 1.249
Cc1cccc(CN(Cc2cccnc2)C2CC(C)(C)NC(C)(C)C2)n1.O=C(O)CC(O)(CC(=O)O)C(=O)O | 68.09
CN(C)S(=O)(=O)c1ccc(-c2nc(C#N)c(NC(C)(C)C)o2)o1.Cl | 93
Cc1cc(C)n(CC2CCCCN2C(=O)c2sccc2C#N)n1 (centres undefined) | -7.705

SMILES | Percent Effect [%]
C[C@@H]1CN(C(=O)CCCN2CCOCC2)CC[C@@]1(O)C1CCC1 | -2.629
CC(C)OCCn1nnnc1Cc1ccc(Br)cc1 | -13.25
COc1cnc(CN2CC(=O)N(c3ccc(C)cc3)CC2C)cc1O (centres undefined) | 8.35
CS(=O)(=O)N1Cc2nccn2CC(CNC(=O)c2cccnc2)C1.O=C(O)C(F)(F)F (centres undefined) | -1.051
C/C=C(\C)CN1C[C@@H](NC(=O)c2ccc(F)c(F)c2)C[C@H]1C(=O)NCC | -14.95
CCn1ncc2c1C(COC)CN(Cc1ccsc1)C2 (centres undefined) | -10.45
CCN(Cc1noc(C2CC2)n1)Cc1ccc(C#N)cc1F | -1.413
CC(C)(C)c1ncc(C(=O)NCCNS(C)(=O)=O)s1 | 118.2
O=C(NCCCn1ccnc1)c1cccnc1OCC(F)(F)F | 88.67
CCN1CC(C(=O)N2CCC(Oc3ccccc3C)CC2)CC1=O (centres undefined) | -3.691
CC(C)NC(=O)NC[C@H]1OC[C@@H](NCc2ccncc2)[C@@H]1O | 2.532
O=C(c1cc(Cl)cc(Cl)c1)N1CCN(c2nccs2)CC1 | -10.96
CNC(=O)[C@@H]1C[C@@H](N)CN1Cc1cc2cc(C)cc(C)c2[nH]c1=O | 3.33
CCNC(=O)[C@@H]1C[C@@H](NC(=O)c2ccsc2)CN1CCCSC | 107.8
CC(O)C(=O)N1CCN(c2ccccc2Cl)C(=O)C1 (centres undefined) | -6.675
Cc1nc(C2CCCN2CC(=O)NCCc2ccsc2)no1 (centres undefined) | -6.143
Cc1cc(C)n(C2CN(CC(=O)NCC(C)(C)N3CCOCC3)C2)n1 | 4.363
CN(Cc1cncnc1)[C@H]1CN(C(=O)c2ccco2)[C@@H]2CCCO[C@@H]21 | 83.44
Cc1nc(C)c(-c2nnc(SCC(=O)O)n2C(C)c2ccccc2)o1 (centres undefined) | 4.033
CC(NC(=O)N1CCS(=O)(=O)CC1)c1ccc(F)cc1Cl (centres undefined) | -12.17
CC(C)N1CC2(CCCN(Cc3noc(C4CCCC4)n3)C2)CCC1=O (centres undefined) | 0.7717
O=C(c1cncc(Br)c1)N1CCC(O)(Cn2ccc3ccncc32)CC1 | -1.363
